39 sequences from the supplement of paper PMC10338343 can be followed below.

± gives the standard deviation.

Assay [1] relates to MILI (PIWIL2) piRISC loaded with L1MC piRNA (26 nt). As to the kind of experiment: pre-steady-state target cleavage rate (min^-1); guide: L1MC piRNA 5'p-UAACUAAAUACUAUGCAAGCUGUAGG; higher = faster piRNA-guided slicing of the target. The method in brief:
(§1)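 The method was Cleave-'n-Seq, in which uncleaved targets from a transcribed, DNA-blocked target RNA library were sequenced after exposure to active affinity-purified piRISC carrying one synthetic guide, with or without GTSF1 partner protein. Reactions contained 0.1 nM library, 1 nM piRISC and, where present, 500 nM GTSF1 in HEPES–potassium acetate buffer at 33 °C for 0–8 or 0–960 min. Reads were normalised to depth and to weakly complementary targets, three trials were pooled, and k3 was capped at 0.0001 min^-1. The pre-steady-state cleavage rate came from a burst-and-steady-state fit.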

For assay [2], the system named is EfPiwi piRISC loaded with L1MC piRNA (26 nt). As to the kind of experiment: pre-steady-state target cleavage rate (min^-1); auxiliary factor: 500 nM Ephydatia muelleri Gtsf1; guide: L1MC piRNA 5'p-UAACUAAAUACUAUGCAAGCUGUAGG; MIWI and MILI are mouse PIWI proteins and EfPiwi is from a freshwater sponge; tags in brackets are library labels; higher = faster piRNA-guided slicing of the target. The gist of the method: as §1
Where [3] appears, read: auxiliary factor: 500 nM mouse GTSF1.
Setting [4] is: auxiliary factor: none (no GTSF1).

As to UCCUCCUACAGCAUGGAUAGUAUUUAGUUA, the results for the “pre-steady-state target cleavage rate” value in assay [1] (setting [3]), in assay [1] (setting [4]) and in assay [2] were 0.269 ± 0.014, 0.00942 ± 0.0022 and 0.096 ± 0.023, respectively.
For the sequence UCCUGGUACAGCUUGCAUAGUAUUAAGUUA, the “pre-steady-state target cleavage rate” value in assay [1] (setting [3]) was 0.252 ± 0.041; in assay [1] (setting [4]), 0.00423 ± 0.0038; in assay [2], 0.00521 ± 0.0021.
The like results for UCCUGGAUGAUCUUGCAUAGUAUUUAGUUA were, in that order, 0.145 ± 0.016, 0.00813 ± 0.003 and 0.0779 ± 0.023.
The like results for UCCUCCUACAGCUUGCUUAGUAAUUAGUUA were, in that order, 0.24 ± 0.015, 0.00424 ± 0.0021 and 0.0113 ± 0.0049.
For UCCUCCUUGAGCUUGCAUAGUAUUUAGUAA, the “pre-steady-state target cleavage rate” value in assay [1] (setting [3]) stood at 0.217 ± 0.025; in assay [1] (setting [4]), 0.00389 ± 0.0017; in assay [2], 0.00719 ± 0.0026.
The like results for UCCUGGUUCAGCUUGCAUACUAUUUAGUUA were, in that order, 0.0631 ± 0.011, 0.00505 ± 0.0024 and 0.00751 ± 0.0031.
The like results for UCCUGGAUCAGCUUGCUUAGUAUUUAGUUA were, in that order, 0.248 ± 0.019, 0.0092 ± 0.0031 and 0.0228 ± 0.0071.
As for UCCUGCUACAGCUAGCAUACUAUUUAGUUA, the “pre-steady-state target cleavage rate” value in assay [1] (setting [3]) worked out at 0.112 ± 0.018; in assay [1] (setting [4]), 0.0037 ± 0.0024; in assay [2], 0.0063 ± 0.0019.
As to UCCUCCUACAGCUUGCAUAGUAGUUAGUUA, the “pre-steady-state target cleavage rate” value in assay [1] (setting [3]) stood at 0.192 ± 0.026; in assay [1] (setting [4]), 0.00325 ± 0.0032; in assay [2], 0.00786 ± 0.0026.
As for UCCUGCUACAGACUUGCAUAGUAUUUAGUUA, the “pre-steady-state target cleavage rate” value in assay [1] (setting [3]) came out at 0.169 ± 0.018; in assay [1] (setting [4]), 0.00767 ± 0.0021; in assay [2] it was 0.00603 ± 0.0024.
The like results for UCCUCCUACAGCUUGGUAAGUAUUUAGUUA were, in that order, 0.185 ± 0.017, 0.00498 ± 0.0018 and 0.00379 ± 0.0034.
The like results for UCCUGGAUGACCAUGCAUAGUAUUUAGUUA were, in that order, 0.0729 ± 0.022, 0.00375 ± 0.0034 and 0.00488 ± 0.0028.
The like results for UCCUGGAACAGCUUGCCUAGUAUUUAGUUA were, in that order, 0.248 ± 0.015, 0.00673 ± 0.0024 and 0.0399 ± 0.013.
On to UCCUCCUAUCAGCUUGCAUAGUAUUUAGUUA, for which the “pre-steady-state target cleavage rate” value came out at 0.322 ± 0.015 in assay [1] (setting [3]), 0.00786 ± 0.0023 in assay [1] (setting [4]) and 0.0677 ± 0.018 in assay [2].
On to UCCUGCUACAGCUUGGUAAGUAUUUAGUUA, for which the “pre-steady-state target cleavage rate” value stood at 0.131 ± 0.019 in assay [1] (setting [3]), 0.00591 ± 0.0018 in assay [1] (setting [4]) and 0.00341 ± 0.0025 in assay [2].
With UCCUGGAUGAGCCUUGCAUAGUAUUUAGUUA, the “pre-steady-state target cleavage rate” value in assay [1] (setting [3]) was determined as 0.16 ± 0.02; in assay [1] (setting [4]), 0.0071 ± 0.0027; in assay [2], 0.00885 ± 0.0032.
The like results for UCCUGGAACAGGUUGCAUAGUAUUUUGUUA were, in that order, 0.132 ± 0.018, 0.00924 ± 0.0022 and 0.00366 ± 0.0015.
The like results for UCCUGGAUCAGCUUGCAUAGUAUUUAGUAUA were, in that order, 0.233 ± 0.021, 0.00809 ± 0.0032 and 0.0115 ± 0.0043.
The like results for UCCUCGUACAGCUUGCAUUGUAUUUAGUUA were, in that order, 0.223 ± 0.011, 0.00719 ± 0.0021 and 0.0163 ± 0.004.
With UCCUGGUUCAGCUUGCAUUGUAUUUAGUUA, the “pre-steady-state target cleavage rate” value came to 0.191 ± 0.023 in assay [1] (setting [3]), 0.0105 ± 0.0029 in assay [1] (setting [4]) and 0.0223 ± 0.007 in assay [2].
The like results for UCCUGCUUCAGCUUGCAUAGUUUUUAGUUA were, in that order, 0.0646 ± 0.011, 0.00355 ± 0.0025 and 0.00715 ± 0.0025.
The like results for UCCUCCUAGAGCUUGCAUAGUAUUUAGUUA were, in that order, 0.232 ± 0.019, 0.00656 ± 0.0021 and 0.0186 ± 0.0054.
The like results for UCCUGGAUGUCCUUGCAUAGUAUUUGGUUA were, in that order, 0.0891 ± 0.016, 0.00707 ± 0.0022 and 0.00366 ± 0.0027.
For the sequence UCCUGGAUCAGCCUUGCAUAGUAUUUAGUUA, the “pre-steady-state target cleavage rate” value is 0.249 ± 0.023 in assay [1] (setting [3]), 0.00595 ± 0.0023 in assay [1] (setting [4]) and 0.0303 ± 0.0094 in assay [2].
The like results for UCCUCCUACAGCUUGCUUACUAUUUAGUUA were, in that order, 0.089 ± 0.011, 0.00298 ± 0.0026 and 0.0407 ± 0.015.
The like results for UCCUGGAACAGCUUGCGUAGUAUUUAGUUA were, in that order, 0.277 ± 0.016, 0.00716 ± 0.0018 and 0.00807 ± 0.0034.
Regarding UCCUCCUACAGCUUGCAUAGUACUUAGUUA, the “pre-steady-state target cleavage rate” value is 0.277 ± 0.018 in assay [1] (setting [3]), 0.00759 ± 0.002 in assay [1] (setting [4]) and 0.013 ± 0.0053 in assay [2].
The like results for UCCUGGAUGUCGUUUGCAUAGUAUUUAGUUA were, in that order, 0.13 ± 0.013, 0.00976 ± 0.0036 and 0.0445 ± 0.013.
The like results for UCCUCGAACAGCUUGCAUAGUAUUUAGUUA were, in that order, 0.3 ± 0.017, 0.00922 ± 0.0026 and 0.198 ± 0.038.
The like results for UCCUGCUACUGCUUGCAUACUAUUUAGUUA were, in that order, 0.0731 ± 0.011, 0.00293 ± 0.0023 and 0.00669 ± 0.0028.
On to UCCUGGAUGUCCCUGCAUAGUAUUUAGUUA, for which the “pre-steady-state target cleavage rate” value worked out at 0.085 ± 0.014 in assay [1] (setting [3]), 0.00467 ± 0.0023 in assay [1] (setting [4]) and 0.00326 ± 0.0026 in assay [2].
The like results for UCCUGGAACAGCUUGUAUAGUAUUUAGUUA were, in that order, 0.323 ± 0.017, 0.00685 ± 0.0022 and 0.0686 ± 0.013.
The like results for UCCUGCUAGAGCUUGCAUAGUAUAUAGUUA were, in that order, 0.176 ± 0.02, 0.00268 ± 0.0026 and 0.00471 ± 0.0017.
The like results for UCCUGGAUGUGCUAGCAUAGUAUUUAGUUA were, in that order, 0.125 ± 0.013, 0.00747 ± 0.0023 and 0.00573 ± 0.0027.
For the sequence UCCUGGAUCACUUGCAUAGUAUUUAGUUA, the “pre-steady-state target cleavage rate” value was 0.214 ± 0.018 in assay [1] (setting [3]), 0.0066 ± 0.0022 in assay [1] (setting [4]) and 0.0567 ± 0.014 in assay [2].
Take UCCUGGAUCAGCUUGCAUUGUAAUUAGUUA: the “pre-steady-state target cleavage rate” value in assay [1] (setting [3]) stood at 0.097 ± 0.011; in assay [1] (setting [4]) it was 0.00466 ± 0.0022; in assay [2] it was 0.00179 ± 0.0017.
The like results for UCCUGGAUGUCGCUGCAUAGUAUUUAGUUA were, in that order, 0.0516 ± 0.0095, 0.00769 ± 0.0026 and 0.00471 ± 0.0025.
For the sequence UCCUCCUACAUCUUGCAUAGUAUUUAGUUA, the figures for the “pre-steady-state target cleavage rate” value in assay [1] (setting [3]), in assay [1] (setting [4]) and in assay [2] were 0.277 ± 0.02, 0.00791 ± 0.0022 and 0.0662 ± 0.02, respectively.
The like results for UCCUGCUACAGCUUGCUAAGUAUUUAGUUA were, in that order, 0.176 ± 0.018, 0.00399 ± 0.0022 and 0.00353 ± 0.0029.
